D2 antagonist: antagonists of human D2 dopamine receptor; HEK293 TREx D2 cells, calcium flux, dopamine EC80; inhibition, % at 10 µM; actives 2% (n = 340,000); AID 485344; in the data active = inhibition above about 30%; inactive = below that, where a call was filed; also: 0% is about no effect
Target sequence (P14416 whole entry, looked up): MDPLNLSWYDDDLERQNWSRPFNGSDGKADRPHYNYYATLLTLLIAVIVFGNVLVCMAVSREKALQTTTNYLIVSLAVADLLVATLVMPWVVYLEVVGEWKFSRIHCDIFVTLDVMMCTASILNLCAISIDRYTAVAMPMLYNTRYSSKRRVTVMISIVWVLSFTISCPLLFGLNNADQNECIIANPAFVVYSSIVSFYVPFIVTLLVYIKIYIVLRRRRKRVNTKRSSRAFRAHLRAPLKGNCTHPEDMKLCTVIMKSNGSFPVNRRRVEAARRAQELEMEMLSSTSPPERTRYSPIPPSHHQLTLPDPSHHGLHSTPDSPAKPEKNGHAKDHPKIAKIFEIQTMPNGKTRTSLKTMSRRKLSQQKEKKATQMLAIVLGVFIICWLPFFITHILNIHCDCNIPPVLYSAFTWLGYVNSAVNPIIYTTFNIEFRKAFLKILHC
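Measurement of antagonist activity uses fluorescent calcium dye in inducible HEK293 T-REx D2 cells: 10 s baseline, compound addition with 180 s read, EC80 dopamine addition with a further 180 s read.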
D2 ag-1: agonists of human D2 dopamine receptor (beta-arrestin). DiscoveRx PathHunter D2 beta-arrestin, luminescence, 90 min; 100% = 57 uM dopamine signal. P14416. actives 0.084% (n = 360,000). activation, % (concentration not given with the values); in the data active = activation above about 40%; inconclusive = between about 15% and that limit
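Agonist mode: compounds alone added to overnight-plated D2 PathHunter cells for 90 min at 37 C, with 57 uM final dopamine (EC100) defining full response. Beta-arrestin recruitment detected by chemiluminescent reagent, read after 1 h at ambient temperature.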
D2 ag-2: D2 dopamine receptor (human) agonism | P14416 | HEK293 T-REx D2 cells, calcium flux agonist mode | activation, % at 2 µM | actives 0.53% (n = 340,000);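 active = activation over 3 SD above normal in the single-dose calcium agonist read, cut at about 30% in these data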; also: 0% is about no effect
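Agonism scored from kinetic calcium signal (1 read/sec, 180 s) following compound pin transfer, after a 10 s baseline. Cells: HEK293 Trex line expressing inducible D2 receptor coupled to calcium, dye-loaded after overnight culture at 30 C.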
D2 PAM-1: positively modulates the human D2 dopamine receptor allosterically; potentiation, % at 10 µM; HEK293 T-REx D2, calcium flux, EC20 dopamine potentiation; AID 485347; actives 0.34% (n = 340,000);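 active = potentiation over 3 SD above the plate norm, cut at about 30% in these data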; also: 0% is about no effect
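Calcium flux readout, no-wash dye, 1 read/s. Inducible HEK293 Trex D2 line, overnight 30 C. Compound alone 180 s (agonist flags), then EC20 dopamine, another 180 s to score potentiation.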
D2 PAM-2: human D2 receptor positive allosteric modulation. P14416. DiscoveRx D2 beta-arrestin cells, luminescence, 90 min; 100% = 57 uM dopamine signal. potentiation, % (concentration not given with the values). actives 0.23% (n = 360,000); in the data active = potentiation above about 50%; inconclusive = mostly about 30% to 49%
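D2 cells co-treated with compound plus 50 nM dopamine (EC20) for 90 min at 37 deg C to detect potentiation. Beta-arrestin recruitment was read as enzyme-fragment luminescence after 1 h at ambient temperature. Full response was set by 57 uM dopamine.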
* hit, by the source's call; u = inconclusive; x = no result shown. Rows were chosen to be rich in hits. Some 2.4% of all compounds tested hit in one or more screens of this group.

SMILES	D2 antagonist	D2 ag-1	D2 ag-2	D2 PAM-1	D2 PAM-2
CC(C)NC(=O)CCc1nc2cccnc2n1-c1ccccc1	-18	1	1	-13	-3
CC1CCCN(CCOc2ccc3ccccc3c2Br)C1 (stereo not drawn)	71*	-4	0	-27	-12
Cc1ccc(CNC(=O)CCn2cc(-c3ccc(F)cc3)nc2-c2ccncc2)cc1	-7	-3	-1	-13	-16
Cc1cccc(C(=O)N2CCc3cc(CNC(=O)c4ccc(Br)o4)ccc32)c1	x	x	0	9	x
COCCN(C(=O)CCC(=O)Nc1cc(C)on1)C(C(=O)NC(C)(C)C)c1ccccc1Cl (stereo not drawn)	45*	1	-3	x	-2
COCCCNC(=O)c1c[nH]c2ccc(S(=O)(=O)N3CCc4ccccc43)cc2c1=O	-8	7	0	38*	7
CCOC(=O)C1=CCC(c2ccc(CC)cc2)N(S(=O)(=O)c2ccc(C)cc2)C1 (stereo not drawn)	x	-3	x	x	-3
CCOc1ccc(NC(=O)Cn2c(=O)oc3cc(S(=O)(=O)N4CCC(C)CC4)ccc32)cc1	x	x	-1	-7	x
Cc1nn(-c2ccccc2)c(Cl)c1/C=N/N1CCN(c2ccccn2)CC1	3	-1	-1	-11	-6
CN1CCCN(C(c2ccccc2)c2ccc(Cl)cc2)CC1 (stereo not drawn)	82*	-2	2	-30	-36
O=C(CN1CCOCC1)N1CCN(c2ccc([N+](=O)[O-])cc2)CC1	83*	-6	0	-14	-10
CNc1nc2c(c(=O)n(C)c(=O)n2C)n1CC(O)COc1ccc(OC)cc1 (stereo not drawn)	x	x	0	-6	x
COc1ccc(C(C(=O)NCC2CCCO2)N(C(=O)CNC(=O)c2ccco2)c2ccc(C)c(C)c2)cc1OC (stereo not drawn)	12	-3	0	-10	-6
O=C(Nc1cccc(F)c1)Nc1ccccn1	87*	-4	0	-23	-10
O=C1/C(=C/c2cccc3ccccc23)CCCc2ccccc21	11	-6	0	59*	-8
CCOc1cc(C(=O)Nc2ccc(S(=O)(=O)N3CCOCC3)cc2)cc(OCC)c1OCC	2	-4	-1	-8	-22
CS(=O)(=O)N(CC(=O)Nc1ccc2c(c1)OCCO2)c1ccc2c(c1)OCO2	-8	-4	-2	48*	-13
Cc1cc(C(=O)NCc2ccc(S(N)(=O)=O)cc2)c(C)o1	30*	-2	0	-4	-4
NC(=O)c1nn(CC(=O)Nc2cccc(S(=O)(=O)N3CCCC3)c2)c(=O)c2ccccc12	44*	-1	0	-10	-3
CC1=C(C(=O)Nc2ccccc2C)C2(CCCCC2)C(C(N)=O)C(=S)N1 (stereo not drawn)	38*	-5	1	0	-5
CCCCCCCCOc1ccc(C2CC(=O)NC2=O)cc1 (stereo not drawn)	-1	-4	1	1	-9
Cc1ccccc1SCC(=O)Nc1cc(S(=O)(=O)N2CCOCC2)ccc1N1CCOCC1	x	4	x	-10	-1
COc1ccc([N+](=O)[O-])cc1NC(=S)NC(NC(C)=O)C(Cl)(Cl)Cl (stereo not drawn)	-9	-1	0	-19	-27
c1ccc2c(c1)OC(CCCN1CCCCC1)c1ccccc1S2 (stereo not drawn)	87*	-5	1	-28	-31
Cc1ccc(NC(=O)C2CCN(c3nc4ccccc4nc3C(F)(F)F)CC2)cc1F	x	x	0	-5	x
SMILES	D2 antagonist	D2 ag-1	D2 ag-2	D2 PAM-1	D2 PAM-2
N/C(=N\OC(=O)c1ccc(Cl)cc1Cl)c1ccc(Cl)cc1	12	u	0	10	114*
Cc1ccc2c(c1)-c1c(c(C(=O)NCCc3ccccc3)nn1C)CS2	x	x	2	3	x
Cc1ccc(C(=O)N2CCN(Cc3ccc4c(c3)OCO4)CC2)c(Cl)c1	73*	2	-1	-30	-9
O=C(Nc1ccc(F)cc1)c1ccc(-n2cnnc2)cc1	x	x	-1	2	x
O=C(CCc1ccc(O)c(O)c1)N/N=C/c1cc2c(cc1[N+](=O)[O-])OCO2	-5	u	1	-1	2
CCOC(=O)C1(CCOc2ccccc2)CCN(Cc2ccc(COC)o2)CC1	-3	-2	-1	-14	-15
COc1ccc(NC(=O)c2ccc(NC(=O)CN3CCN(c4ccccc4O)CC3)cc2)cc1	x	2	x	x	-12
CCN1CCN(C(=O)Nc2ccc(OC)cc2OC)CC1	49*	3	0	12	-5
Cc1cccc2cc(CN(Cc3ccc(F)cc3)Cc3nnnn3C3CCCC3)c(=O)[nH]c12	-2	0	-1	-2	-16
Cc1cnc(NS(=O)(=O)c2ccc(N)cc2)nc1-c1ccccc1O	x	2	x	x	-6
CCOC(=O)c1c(C)[nH]c(C)c1S(=O)(=O)NCC1CCN(Cc2cccc(Cl)c2)CC1	78*	-3	-1	-32	-22
CCCc1cc(=O)[nH]c(SCC(=O)N2CCOCC2)n1	-1	-8	1	-2	-2
O=C(CN1CCCC1)N1c2ccccc2Sc2ccc(Cl)cc21	10	4	0	-6	-6
O=C(NC(=O)N1CCCCCC1)c1ccc(Cl)cc1	32*	-1	0	3	-5
CCN(CC)CCNC(=O)c1cc(Nc2ccc(OC)c(OC)c2)nc2ccccc12	43*	0	0	12	-23
COc1cccc(S(=O)(=O)Nc2cccc(C(=O)N3CCOCC3)c2)c1	36*	-4	0	1	-17
COc1ccc(OC)c(NC(=O)C2CC(/C=C/c3ccccc3)=NO2)c1 (stereo not drawn)	-20	2	33*	-11	-2
CCOc1ccc2cc(S(=O)(=O)n3ccnc3C)ccc2c1	-5	-3	0	37*	-4
N/C(=N\OC(=O)c1ccc(Cl)c([N+](=O)[O-])c1)c1ccccc1	-9	12	0	-1	94*
NC[C@H]1O[C@H](O[C@H]2[C@H](O)[C@@H](O[C@H]3O[C@H](CO)[C@@H](O)[C@H](N)[C@H]3O)[C@H](N)C[C@@H]2N)[C@H](N)C[C@@H]1O	37*	-2	2	-4	6
CCCCNC(=O)NCC(=O)Nc1ccc(F)c(F)c1	40*	0	0	-4	-4
